# In PubChem BioAssay (NCI):
# Compounds without any hit were thinned out: in the full panel of roughly 79,000, 15% have a hit. Values without a mark were called inactive. The source made the active and inactive calls. Rule as the data show it: active = growth inhibition above about 70%; inactive = the rest.
# How the values were obtained:
# [1] = NCI Yeast Anticancer Drug Screen. Data for the rad52 strain (AID 147);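 also: 0% = growth of vehicle-treated control cultures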; settings: S. cerevisiae rad52 mutant growth inhibition, stronger effect = higher value
# How it was run: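 Vehicle-treated cultures served as the reference for growth inhibition of compound-exposed yeast bearing a DNA repair mutation.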
# [2] = NCI Yeast Anticancer Drug Screen. Data for the wt1 strain (AID 149);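 also: 0% = growth of vehicle-treated wt1 cultures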; settings: S. cerevisiae wt1 strain (SPY 50644) growth inhibition, stronger effect = higher value
# How it was run: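 wt1 yeast, compound-treated; % growth inhibition vs vehicle control.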
# [3] = NCI Yeast Anticancer Drug Screen. Data for the rad50EPP+ strain (AID 151);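 also: 0% = growth of vehicle-treated control cultures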; settings: S. cerevisiae rad50 mutant strain, stronger effect = higher value
# How it was run: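 In this screen, rad50EPP+ yeast were exposed to compounds. Growth inhibition was scored against vehicle-treated controls.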
# [4] = NCI Yeast Anticancer Drug Screen. Data for the mgt1 strain (AID 153); settings: S. cerevisiae mgt1 mutant growth inhibition, stronger effect = higher value
# How it was run: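 mgt1 strain exposed; growth vs vehicle control recorded as inhibition.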
# [5] = NCI Yeast Anticancer Drug Screen. Data for the mec2-1 strain (AID 157); settings: S. cerevisiae mec2-1 strain, stronger effect = higher value
# How it was run: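 Vehicle-treated cultures served as reference for growth inhibition of compound-exposed mec2-1 yeast.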
# [6] = NCI Yeast Anticancer Drug Screen. Data for the rad14 strain (AID 159);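 also: 0% = growth of vehicle-treated control cultures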; settings: S. cerevisiae rad14 strain growth inhibition, stronger effect = higher value
# How it was run: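 Test compounds were applied to a repair-deficient yeast strain. Its growth was then compared with that of cultures given vehicle alone, and inhibition was expressed relative to those controls.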
# [7] = NCI Yeast Anticancer Drug Screen. Data for the sgs1 mgt1 strain (AID 161);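 also: 0% = growth of cultures given vehicle only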; settings: S. cerevisiae sgs1 mgt1 strain, stronger effect = higher value
# How it was run: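 Genetically altered yeast, compound exposure, growth inhibition relative to vehicle.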
# [8] = NCI Yeast Anticancer Drug Screen. Data for the CLN2oe strain (AID 163);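 also: 0% = growth of vehicle-only control cultures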; settings: S. cerevisiae CLN2oe strain, stronger effect = higher value
# How it was run: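 Inhibition relative to vehicle-treated yeast is reported. Cells: strain with genetic alteration in cell-cycle control, grown with compound.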
# [9] = NCI Yeast Anticancer Drug Screen. Data for the cln2 rad14 strain (AID 165);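 also: 0% = growth equal to vehicle treated cultures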; settings: S. cerevisiae cln2 rad14 strain, stronger effect = higher value
# How it was run: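 Each compound was tested on cln2 rad14 yeast. Inhibition of growth was calculated against vehicle-exposed controls.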
# [10] = NCI Yeast Anticancer Drug Screen. Data for the bub3 strain (AID 167); settings: S. cerevisiae bub3 mutant strain, stronger effect = higher value
# How it was run: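 Yeast carrying a defined mutation is treated with each compound, and growth is compared with that of vehicle-exposed cells to give inhibition.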
# [11] = NCI Yeast Anticancer Drug Screen. Data for the wt2 strain (AID 169);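 also: 0% = growth of vehicle-treated yeast cultures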; settings: S. cerevisiae wt2 strain growth inhibition, stronger effect = higher value
# How it was run: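 Inhibition of yeast growth was determined after compound treatment, normalised to controls receiving only vehicle.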
# [12] = NCI Yeast Anticancer Drug Screen. Data for the mlh1 strain (AID 171);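 also: 0% = growth of vehicle-treated control cultures of the same strain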; settings: S. cerevisiae mlh1 strain growth inhibition, stronger effect = higher value
# How it was run: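 Vehicle-normalised growth inhibition of a repair- or checkpoint-altered yeast strain following compound treatment.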
# [13] = NCI Yeast Anticancer Drug Screen. Data for the sgs1 strain (AID 173);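 also: 0% = growth of vehicle-only control cultures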; settings: S. cerevisiae sgs1 mutant, stronger effect = higher value
# How it was run: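 Screen format: yeast with repair or checkpoint alterations, compound exposure, growth read relative to vehicle.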
# [14] = NCI Yeast Anticancer Drug Screen. Data for the mlh1 rad18 strain (AID 175); settings: S. cerevisiae mlh1 rad18 strain growth inhibition, stronger effect = higher value
# How it was run: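 Vehicle-treated cultures served as the reference for growth inhibition in a yeast strain carrying DNA damage repair alterations exposed to each compound.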
# [15] = NCI Yeast Anticancer Drug Screen. Data for the rad50 strain (AID 155);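 also: 0% = growth of vehicle-only cultures of the same strain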; settings: S. cerevisiae rad50 strain growth inhibition, stronger effect = higher value
# How it was run: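 Genetically altered yeast (DNA repair pathway); compound treatment; growth inhibition vs vehicle ctrl.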
# [16] = at 5.0 µM (retest, dose inferred, filed as 0.5)
# [17] = at 50.0 µM (retest, dose inferred, filed as 5.0)
structure (smiles),measurement,setting,value
COc1cc(C(=O)/C=C/c2ccccc2O)ccc1O,growth inhibition,[1]; at 1.2 µM,-11%
same,growth inhibition,[1]; at 3.7 µM,55%
same,growth inhibition,[1]; at 11.0 µM,98% (active)
same,growth inhibition,[1]; at 33.0 µM,98% (active)
same,growth inhibition,[1]; at 100.0 µM,98% (active)
same,growth inhibition,[2]; at 1.2 µM,-11%
same,growth inhibition,[2]; at 3.7 µM,73% (active)
same,growth inhibition,[2]; at 11.0 µM,98% (active)
same,growth inhibition,[2]; at 33.0 µM,99% (active)
same,growth inhibition,[2]; at 100.0 µM,98% (active)
same,growth inhibition,[3]; at 1.2 µM,11%
same,growth inhibition,[3]; at 3.7 µM,89% (active)
same,growth inhibition,[3]; at 11.0 µM,99% (active)
same,growth inhibition,[3]; at 33.0 µM,99% (active)
same,growth inhibition,[3]; at 100.0 µM,98% (active)
same,growth inhibition,[4]; at 1.2 µM,9%
same,growth inhibition,[4]; at 3.7 µM,84% (active)
same,growth inhibition,[4]; at 11.0 µM,98% (active)
same,growth inhibition,[4]; at 33.0 µM,99% (active)
same,growth inhibition,[4]; at 100.0 µM,98% (active)
same,growth inhibition,[5]; at 1.2 µM,-7%
same,growth inhibition,[5]; at 3.7 µM,78% (active)
same,growth inhibition,[5]; [16],80% (active)
same,growth inhibition,[5]; at 11.0 µM,99% (active)
same,growth inhibition,[5]; at 33.0 µM,98% (active)
same,growth inhibition,[5]; [17],99% (active)
same,growth inhibition,[5]; at 50.0 µM,94.4% (active)
same,growth inhibition,[5]; at 100.0 µM,98% (active)
same,growth inhibition,[6]; at 1.2 µM,-6%
same,growth inhibition,[6]; at 3.7 µM,62%
same,growth inhibition,[6]; at 11.0 µM,99% (active)
same,growth inhibition,[6]; at 33.0 µM,98% (active)
same,growth inhibition,[6]; at 100.0 µM,98% (active)
same,growth inhibition,[7]; [16],-4%
same,growth inhibition,[7]; [17],98% (active)
same,growth inhibition,[7]; at 50.0 µM,94.4% (active)
same,growth inhibition,[8]; at 1.2 µM,19%
same,growth inhibition,[8]; at 3.7 µM,42%
same,growth inhibition,[8]; at 11.0 µM,99% (active)
same,growth inhibition,[8]; at 33.0 µM,99% (active)
same,growth inhibition,[8]; at 100.0 µM,98% (active)
same,growth inhibition,[9]; [16],42%
same,growth inhibition,[9]; [17],98% (active)
same,growth inhibition,[9]; at 50.0 µM,92.8% (active)
same,growth inhibition,[10]; at 1.2 µM,-20%
same,growth inhibition,[10]; at 3.7 µM,53%
same,growth inhibition,[10]; [16],76% (active)
same,growth inhibition,[10]; at 11.0 µM,99% (active)
same,growth inhibition,[10]; at 33.0 µM,99% (active)
same,growth inhibition,[10]; [17],97% (active)
same,growth inhibition,[10]; at 50.0 µM,94.2% (active)
same,growth inhibition,[10]; at 100.0 µM,98% (active)
same,growth inhibition,[11]; at 1.2 µM,-24%
same,growth inhibition,[11]; at 3.7 µM,50%
same,growth inhibition,[11]; at 11.0 µM,99% (active)
same,growth inhibition,[11]; at 33.0 µM,99% (active)
same,growth inhibition,[11]; at 100.0 µM,98% (active)
same,growth inhibition,[12]; at 1.2 µM,1%
same,growth inhibition,[12]; at 3.7 µM,62%
same,growth inhibition,[12]; at 11.0 µM,99% (active)
same,growth inhibition,[12]; at 33.0 µM,99% (active)
same,growth inhibition,[12]; at 100.0 µM,98% (active)
same,growth inhibition,[13]; at 1.2 µM,8%
same,growth inhibition,[13]; at 3.7 µM,26%
same,growth inhibition,[13]; at 11.0 µM,99% (active)
same,growth inhibition,[13]; at 33.0 µM,99% (active)
same,growth inhibition,[13]; at 100.0 µM,99% (active)
same,growth inhibition,[14]; [16],79% (active)
same,growth inhibition,[14]; [17],98% (active)
same,growth inhibition,[14]; at 50.0 µM,91.8% (active)
CC1CCN(CCC(=O)c2ccc(Cl)cc2)CC1,growth inhibition,[1]; at 1.2 µM,4%
same,growth inhibition,[1]; at 3.7 µM,8%
same,growth inhibition,[1]; at 11.0 µM,28%
same,growth inhibition,[1]; at 33.0 µM,41%
same,growth inhibition,[1]; at 100.0 µM,53%
same,growth inhibition,[2]; at 1.2 µM,-1%
same,growth inhibition,[2]; at 3.7 µM,-1%
same,growth inhibition,[2]; at 11.0 µM,-1%
same,growth inhibition,[2]; at 33.0 µM,7%
same,growth inhibition,[2]; at 100.0 µM,16%
same,growth inhibition,[3]; at 1.2 µM,-1%
same,growth inhibition,[3]; at 3.7 µM,-1%
same,growth inhibition,[3]; at 11.0 µM,-1%
same,growth inhibition,[3]; at 33.0 µM,-2%
same,growth inhibition,[3]; at 100.0 µM,-7%
same,growth inhibition,[15]; at 1.2 µM,12%
same,growth inhibition,[15]; at 3.7 µM,19%
same,growth inhibition,[15]; [16],5%
same,growth inhibition,[15]; at 11.0 µM,32%
same,growth inhibition,[15]; at 33.0 µM,52%
same,growth inhibition,[15]; [17],36%
same,growth inhibition,[15]; at 50.0 µM,77.5% (active)
same,growth inhibition,[15]; at 100.0 µM,56%
same,growth inhibition,[5]; at 1.2 µM,0%
same,growth inhibition,[5]; at 3.7 µM,1%
same,growth inhibition,[5]; [16],9%
same,growth inhibition,[5]; at 11.0 µM,3%
same,growth inhibition,[5]; at 33.0 µM,17%
same,growth inhibition,[5]; [17],37%
same,growth inhibition,[5]; at 50.0 µM,29.1%
same,growth inhibition,[5]; at 100.0 µM,27%
same,growth inhibition,[6]; at 1.2 µM,19%
same,growth inhibition,[6]; at 3.7 µM,36%
same,growth inhibition,[6]; at 11.0 µM,33%
same,growth inhibition,[6]; at 33.0 µM,39%
same,growth inhibition,[6]; at 100.0 µM,45%
same,growth inhibition,[7]; [16],16%
same,growth inhibition,[7]; [17],50%
same,growth inhibition,[7]; at 50.0 µM,75.5% (active)
same,growth inhibition,[8]; at 1.2 µM,8%
same,growth inhibition,[8]; at 3.7 µM,17%
same,growth inhibition,[8]; at 11.0 µM,36%
same,growth inhibition,[8]; at 33.0 µM,49%
same,growth inhibition,[8]; at 100.0 µM,55%
same,growth inhibition,[9]; [16],14%
same,growth inhibition,[9]; [17],45%
same,growth inhibition,[9]; at 50.0 µM,73.6% (active)
same,growth inhibition,[10]; at 1.2 µM,1%
same,growth inhibition,[10]; at 3.7 µM,6%
same,growth inhibition,[10]; [16],18%
same,growth inhibition,[10]; at 11.0 µM,11%
same,growth inhibition,[10]; at 33.0 µM,24%
same,growth inhibition,[10]; [17],50%
same,growth inhibition,[10]; at 50.0 µM,81.7% (active)
same,growth inhibition,[10]; at 100.0 µM,31%
same,growth inhibition,[11]; at 1.2 µM,0%
same,growth inhibition,[11]; at 3.7 µM,1%
same,growth inhibition,[11]; at 11.0 µM,18%
same,growth inhibition,[11]; at 33.0 µM,5%
same,growth inhibition,[11]; at 100.0 µM,21%
